Data on 40 compounds can be found in the supplement of paper PMC8975748.

Counter-ions that a name gives are not always drawn. ± gives the standard deviation of the averaged measurements.

The test has as its system Saccharomyces cerevisiae BY4741 SeMeCo community. In words: mean cell size (pixel area) (pixels); higher = larger cells. Conditions: 10 µM; 24 h; SM minimal medium. An outline of the steps: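 For 24 h, 70 µl of yeast culture diluted to OD600 = 0.3 from an overnight preculture at OD600 = 1.0 was kept in SM medium in 384-well plates acoustically predosed with drug, final 10 µM. The strain was Saccharomyces cerevisiae BY4741 forming a fluorescent community of four plasmids, each complementing one auxotrophy and carrying a fluorescent marker. Automated confocal microscopy of paraformaldehyde-fixed cells, analysed in Harmony, provided mean cell pixel area per well, which was averaged over 3 replicates. Same SeMeCo high-content imaging drug screen: Selleck FDA-approved drugs at 10 µM, 24 h in SM medium, 384-well plates, 3 replicates.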
As for `Nc1nc(O)c2ncn(CCC(CO)CO)c2n1` [Penciclovir], the mean cell size came to 12.4 ± 0.4.

In the case of `COc1cc([C@@H]2c3cc4c(cc3[C@@H](O[C@@H]3O[C@@H]5CO[C@@H](c6cccs6)O[C@H]5[C@H](O)[C@H]3O)[C@H]3COC(=O)[C@H]23)OCO4)cc(OC)c1O` [Teniposide], the mean cell size amounted to 12.5 ± 0.04.

In the case of `CCN1CCN(c2cc3c(cc2F)c(=O)c(C(=O)O)cn3C2CC2)CC1` [Enrofloxacin], the mean cell size stood at 12.04 ± 0.1.

`CC1(C)S[C@@H]2[C@H](NC(=O)[C@H](C(=O)O)c3ccsc3)C(=O)N2[C@H]1C(=O)O` [Ticarcillin sodium] gave a mean cell size of 12.4 ± 0.22.

`CN(C)CCC=C1c2ccccc2C(C)(C)c2ccccc21` [Melitracen hydrochloride] showed a mean cell size of 12 ± 0.24.

As for `Clc1ccc(C(Cn2ccnc2)OCc2ccc(Sc3ccccc3)cc2)c(Cl)c1` (stereo not given) [Fenticonazole Nitrate], the mean cell size was found to be 10.7 ± 0.2.

Take `C[N+](C)(C)CCO.[Cl-]` [Choline Chloride]: the mean cell size was 12 ± 0.25.

The compound `COc1ccccc1OCC(O)CN1CCN(CC(=O)Nc2c(C)cccc2C)CC1` (stereo not given) [Ranolazine 2HCl] showed a mean cell size of 12.35 ± 0.013.

`CCn1cc(C(=O)O)c(=O)c2cc(F)c(N3CCN(C)CC3)cc21` [Pefloxacin Mesylate] displayed a mean cell size of 12.48 ± 0.059.

As for `C=CC1=C(C(=O)O)N2C(=O)[C@@H](NC(=O)/C(=N\OCC(=O)O)c3csc(N)n3)[C@H]2SC1` [Cefixime], the mean cell size was found to be 12.52 ± 0.039.

In the case of `O=c1[nH]c(=O)n([C@H]2C[C@H](O)[C@@H](CO)O2)cc1I` [Idoxuridine], the mean cell size is 12.4 ± 0.2.

The compound `COc1ccc2c(c1)c(CC(=O)OCC(=O)O)c(C)n2C(=O)c1ccc(Cl)cc1` [Acemetacin] registered a mean cell size of 12.45 ± 0.094.

With `COc1cc(NC(C)CCCN)c2ncccc2c1` (stereo not given) [Primaquine Diphosphate], the mean cell size was determined as 12.6 ± 0.24.

Regarding `NC[C@H]1O[C@H](O[C@H]2[C@H](O)[C@@H](O[C@H]3O[C@H](CO)[C@@H](O)[C@H](N)[C@H]3O)[C@H](N)C[C@@H]2N)[C@H](O)[C@@H](O)[C@@H]1O` [Kanamycin sulfate], the mean cell size is 11.9 ± 0.26.

As to `CC(C)CCCCC(=O)N[C@@H](CCN)C(=O)N[C@H](C(=O)N[C@@H](CCN)C(=O)N[C@H]1CCNC(=O)[C@H]([C@@H](C)O)NC(=O)[C@H](CCN)NC(=O)[C@H](CCN)NC(=O)[C@H](CC(C)C)NC(=O)[C@@H](Cc2ccccc2)NC(=O)[C@H](CCN)NC1=O)[C@@H](C)O` [Polymyxin B sulphate], the mean cell size was 11.1 ± 0.33.

`O=C1CN(/N=C/c2ccc(-c3ccc([N+](=O)[O-])cc3)o2)C(=O)N1` [Dantrolene sodium hemiheptahydrate]: the mean cell size came out at 12.7 ± 0.17.

Take `CCOC(=O)c1ccc(N)cc1` [Benzocaine hydrochloride]: the mean cell size is 12.43 ± 0.056.

For the compound `CC(C(=O)O)c1ccc2c(c1)CC(=O)c1ccccc1S2` (stereo not given) [Zaltoprofen], the mean cell size was 12.82 ± 0.12.

In the case of `COCCOC(=O)C1=C(C)NC(C)=C(C(=O)OC(C)C)C1c1cccc([N+](=O)[O-])c1` (stereo not given) [Nimodipine], the mean cell size amounted to 12.31 ± 0.09.

With `COC(=O)C1=C(C)NC(C)=C(C(=O)OC)C1c1ccccc1[N+](=O)[O-]` [Nifedipine], the mean cell size was determined as 12.5 ± 0.2.

As to `CCCCc1oc2ccc(NS(C)(=O)=O)cc2c1C(=O)c1ccc(OCCCN(CCCC)CCCC)cc1` [Dronedarone HCl], the mean cell size amounted to 12.24 ± 0.057.

For the compound `O=C1CCc2ccc(OCCCCN3CCN(c4cccc(Cl)c4Cl)CC3)cc2N1` [Aripiprazole], the mean cell size stood at 12.3 ± 0.16.

Regarding `CCCCCCCCc1ccc(CCC(N)(CO)CO)cc1` [Fingolimod], the mean cell size came to 12.1 ± 0.37.

`CCCc1nn(C)c2c(=O)[nH]c(-c3cc(S(=O)(=O)N4CCN(C)CC4)ccc3OCC)nc12` [Sildenafil] came in with a mean cell size of 11.4 ± 0.3.

`CN1CCN(CCCN2c3ccccc3Sc3ccc(C(F)(F)F)cc32)CC1` [Trifluoperazine 2HCl]: the mean cell size was 12.1 ± 0.41.

On to `CC/C(=C(\c1ccccc1)c1ccc(OCCN(C)C)cc1)c1ccccc1` [Tamoxifen Citrate], for which the mean cell size is 11.7 ± 0.14.

`COC(=O)Nc1nc2cc(C(=O)c3ccccc3)ccc2[nH]1` [Mebendazole] showed a mean cell size of 12.07 ± 0.077.

`CCn1cc(C(=O)O)c(=O)c2cc(F)c(N3CCN(C)CC3)cc21` [Pefloxacin Mesylate Dihydrate] gave a mean cell size of 12.7 ± 0.14.

For the compound `O=C1c2c(O)ccc(O)c2C(=O)c2c(NCCNCCO)ccc(NCCNCCO)c21` [Mitoxantrone 2HCl], the mean cell size was 12.9 ± 0.15.

With `CC(C)C(=O)Oc1ccc(CO)cc1[C@H](CCN(C(C)C)C(C)C)c1ccccc1` [Fesoterodine Fumarate], the mean cell size was found to be 12.3 ± 0.21.

The compound `CCCc1nn(C)c2c(=O)[nH]c(-c3cc(S(=O)(=O)N4CCN(C)CC4)ccc3OCC)nc12` [Sildenafil Mesylate] displayed a mean cell size of 12.2 ± 0.17.

Compound `Nc1c(CC(=O)O)cccc1C(=O)c1ccccc1` [Amfenac Sodium Monohydrate] yielded a mean cell size of 12.78 ± 0.078.

As for `CO/N=C1\C[C@]2(C[C@@H]3C[C@@H](C/C=C(\C)C[C@@H](C)/C=C/C=C4\CO[C@@H]5[C@H](O)C(C)=C[C@@H](C(=O)O3)[C@]45O)O2)O[C@H](/C(C)=C/C(C)C)[C@H]1C` [Moxidectin], the mean cell size worked out at 12.4 ± 0.18.

Turning to `COc1cc(NS(=O)(=O)c2ccc(N)cc2)ncn1` [Sulfamonomethoxine], the mean cell size amounted to 12.3 ± 0.041.

The compound `CN1C(C(=O)Nc2ccccn2)=C(O)c2sc(Cl)cc2S1(=O)=O` [Lornoxicam] displayed a mean cell size of 12.1 ± 0.13.

`C[C@@H](NCCCc1cccc(C(F)(F)F)c1)c1cccc2ccccc12` [Cinacalcet HCl] displayed a mean cell size of 12.17 ± 0.037.

`C[N+]1(C)CCC(=C(c2ccccc2)c2ccccc2)CC1` [Diphemanil Methylsulfate] came in with a mean cell size of 12.6 ± 0.23.

Consider `Oc1c(Br)cc(Br)c2cccnc12` [Broxyquinoline], for which the mean cell size was 14.7 ± 0.16.

As to `Nc1ccc(S(=O)(=O)Nc2ccnn2-c2ccccc2)cc1` [Sulfaphenazole], the mean cell size was 12.54 ± 0.079.

In turn, `Cc1ccccc1C(OCCN(C)C)c1ccccc1` (stereo not given) [Orphenadrine Citrate] displayed a mean cell size of 12.2 ± 0.14.
